Molecules are shown by their SMILES. Inconclusive results are not listed. A call without a number means that no potency is given here. The source made the active and inactive calls. The call rests on the fitted dose curve; in most records, active means well fitted cell-killing curve with a large enough effect; inconclusive means small, poorly fitted or top-dose-only effect, or effect the other way; inactive means flat fitted curve, though single readings scatter.

The first test relates to C33A. Kind of test: Primary qHTS to identify gynecologic anti-cancer compounds using libraries of approved drugs and bioactive compounds (AID 1345084). Further: nearly all actives have a fitted effect of over 55% in size. The following applies: Gynecologic cancer cell panel viability, ATPlite luminescence, 48 h; series mostly up to 57.5 µM. A digest of the protocol: (§1)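 In this quantitative HTS, cell killing is estimated from loss of ATP-dependent luciferase light. Cells see five compound concentrations over a 48 h exposure.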
On the technique in general: Quantitative high-throughput screening tests each substance at several concentrations.
Consider `C#Cc1ccc(-c2ccccc2F)cc1`, for which the Potency result was “inactive”.
On the same count and under the same terms, the result for `Cn1c(=O)c2c(ncn2CC(=O)O)n(C)c1=O` reads “inactive”; that for `CC(=O)N1CCN(c2ccc(O)cc2)CC1`, “inactive”; that for `Cc1cc(=O)oc2cc(O[C@@H]3SC[C@@H](O)[C@H](O)[C@H]3O)ccc12`, “inactive”.
As for `CC(=O)N(CC(O)CO)c1c(I)c(C(=O)NCCO)c(I)c(C(=O)NCC(O)CO)c1I` (stereo not drawn), the Potency result was “inactive”.
Regarding `O=C(OCC(COC(=O)c1cccnc1)(COC(=O)c1cccnc1)COC(=O)c1cccnc1)c1cccnc1`, the Potency entry was “inactive”.
`CN(C)CCN(Cc1ccsc1)c1ccccn1`: the Potency entry is “inactive”.
As for `C#CC(C)(CC)OC(=O)c1ccccc1C(=O)O` (stereo not drawn), the Potency result is “inactive”.
Same read-out and setting: the result for `COC(=O)c1cc(Cl)c(NC(C)=O)cc1OC` reads “inactive”; that for `CCOC(=O)CN1CCCC1=O`, “inactive”; that for `COc1ccccc1OCC1CNC(=O)O1` (stereo not drawn), “inactive”.
On the same count and under the same terms, as for `C[C@]12CCC(=O)C=C1CC[C@@H]1[C@@H]2[C@@H](O)C[C@@]2(C)[C@H]1CC[C@]2(O)C(=O)COC(=O)CCC(=O)O`, the entry is “inactive”; as for `OCCOCCN1CCN(C(c2ccccc2)c2ccc(Cl)cc2)CC1` (stereo not drawn), “inactive”; as for `CCCCOC(=O)CCCCCCCCC(=O)OCCCC`, “inactive”.
The same measure, in the same setting: as for `CCCCCC1Nc2cc(C(F)(F)F)c(S(N)(=O)=O)cc2S(=O)(=O)N1` (stereo not drawn), the entry is “inactive”; as for `CN1CCC(=C2c3ccccc3CCc3cccnc32)CC1`, “inactive”; as for `CSCC[C@H](NC(=O)[C@H](Cc1c[nH]c2ccccc12)NC(=O)CCNC(=O)OC(C)(C)C)C(=O)N[C@@H](CC(=O)O)C(=O)N[C@@H](Cc1ccccc1)C(N)=O`, “inactive”.
Regarding `CCCc1c2oc(C(=O)O)cc(=O)c2cc2c(=O)cc(C(=O)O)n(CC)c12`, the Potency entry is “inactive”.
In the case of `CCC(=O)Oc1ccc2c(c1)CC[C@@H]1[C@@H]2CC[C@@]2(C)[C@H]1C[C@@H](OC(=O)CC)[C@@H]2OC(=O)CC`, the Potency result was “inactive”.
On to `CCC(CN)=C(c1ccccc1)c1ccccc1`, for which the Potency result was “inactive”.
Still for that read-out and setting: as for `COc1ccc2nc(SCc3ncc(C)c(OC)c3C)[nH]c2c1`, the entry is “inactive”.
`N#CC1(c2ccc(F)cc2)CCC(=O)CC1`: the Potency result is “inactive”.
Still for that read-out and setting: as for `Cc1cc(CCCOc2c(C)cc(-c3noc(C(F)(F)F)n3)cc2C)on1`, the entry is “inactive”; as for `NS(=O)(=O)c1cc(C(=O)NN2C[C@H]3[C@H]4CCC(C4)[C@H]3C2)ccc1Cl`, “inactive”.
For `O=C(CCCl)NCc1ccccc1`, the Potency result is “inactive”.
On the same count and under the same terms, the result for `CCCCC(O)/C=C(C)/C=C/C=C/C(=O)N1CCCC1=O` (stereo not drawn) reads “inactive”; that for `CC(C)(C)NCC(O)COc1ccccc1OCC1CCCO1` (stereo not drawn), “inactive”.
Regarding `Clc1ccc2c(c1)Nc1ccccc1S2`, the Potency result is “inactive”.
Same read-out and setting: the result for `O=c1[nH]c2ccccc2c(=O)n1CCCl` reads “inactive”; that for `CCNC(=O)NCCCOc1cccc(CN2CCCCC2)c1`, “inactive”; that for `O=C1CC2(CCCC2)CC(=O)N1`, “inactive”.
As to `CCCc1ncc(C(=O)O)s1`, the Potency result is “inactive”.
Same read-out and setting: as for `CCOC(=O)c1ccc(NC(=O)CN2CCCCC2)cc1`, the entry is “inactive”; as for `CCCCN(CCCC)C(C(N)=O)c1ccc(OC)cc1` (stereo not drawn), “inactive”.
Still for that read-out and setting: as for `Cc1coc2ccccc2c1=O`, the entry is “inactive”; as for `COC(=O)c1cc(S(N)(=O)=O)ccc1OC`, “inactive”.
Same read-out and setting: as for `CC(=O)Nc1ccc(S(=O)(=O)Nc2cc(C)on2)cc1`, the entry is “inactive”.
As for `CCn1ccc(NS(=O)(=O)c2ccc(N)cc2)nc1=O`, the Potency entry is “inactive”.
As for `OCCCc1ccccc1`, the Potency result was “inactive”.

The subject of another test is CAOV3. The test is described as above. The following applies: Gynecologic cancer cell panel viability, ATPlite luminescence, 48 h; series mostly up to 57.5 µM. A digest of the protocol:
as §1
On the technique in general: In ATP-based viability assays light output follows the ATP content of the culture.
On to `C#Cc1ccc(-c2ccccc2F)cc1`, for which the Potency entry was “inactive”.
For the molecule `Cn1c(=O)c2c(ncn2CC(=O)O)n(C)c1=O`, the Potency result is “inactive”.
With `CC(=O)N1CCN(c2ccc(O)cc2)CC1`, the Potency result was “inactive”.
Still for that read-out and setting: the result for `Cc1cc(=O)oc2cc(O[C@@H]3SC[C@@H](O)[C@H](O)[C@H]3O)ccc12` reads “inactive”; that for `CC(=O)N(CC(O)CO)c1c(I)c(C(=O)NCCO)c(I)c(C(=O)NCC(O)CO)c1I` (stereo not drawn), “inactive”.
Turning to `O=C(OCC(COC(=O)c1cccnc1)(COC(=O)c1cccnc1)COC(=O)c1cccnc1)c1cccnc1`, the Potency result was “inactive”.
The same measure, in the same setting: the result for `CN(C)CCN(Cc1ccsc1)c1ccccn1` reads “inactive”; that for `C#CC(C)(CC)OC(=O)c1ccccc1C(=O)O` (stereo not drawn), “inactive”; that for `COC(=O)c1cc(Cl)c(NC(C)=O)cc1OC`, “inactive”.
Same read-out and setting: as for `CCOC(=O)CN1CCCC1=O`, the entry is “inactive”.
On the same count and under the same terms, as for `COc1ccccc1OCC1CNC(=O)O1` (stereo not drawn), the entry is “inactive”; as for `C[C@]12CCC(=O)C=C1CC[C@@H]1[C@@H]2[C@@H](O)C[C@@]2(C)[C@H]1CC[C@]2(O)C(=O)COC(=O)CCC(=O)O`, “inactive”; as for `OCCOCCN1CCN(C(c2ccccc2)c2ccc(Cl)cc2)CC1` (stereo not drawn), “inactive”.
Take `CCCCOC(=O)CCCCCCCCC(=O)OCCCC`: the Potency result was “inactive”.
Still for that read-out and setting: as for `CCCCCC1Nc2cc(C(F)(F)F)c(S(N)(=O)=O)cc2S(=O)(=O)N1` (stereo not drawn), the entry is “inactive”; as for `CN1CCC(=C2c3ccccc3CCc3cccnc32)CC1`, “inactive”; as for `CSCC[C@H](NC(=O)[C@H](Cc1c[nH]c2ccccc12)NC(=O)CCNC(=O)OC(C)(C)C)C(=O)N[C@@H](CC(=O)O)C(=O)N[C@@H](Cc1ccccc1)C(N)=O`, “inactive”.
Still for that read-out and setting: as for `CCCc1c2oc(C(=O)O)cc(=O)c2cc2c(=O)cc(C(=O)O)n(CC)c12`, the entry is “inactive”; as for `CCC(=O)Oc1ccc2c(c1)CC[C@@H]1[C@@H]2CC[C@@]2(C)[C@H]1C[C@@H](OC(=O)CC)[C@@H]2OC(=O)CC`, “inactive”.
On the same count and under the same terms, as for `CCC(CN)=C(c1ccccc1)c1ccccc1`, the entry is “inactive”; as for `COc1ccc2nc(SCc3ncc(C)c(OC)c3C)[nH]c2c1`, “inactive”.
Turning to `N#CC1(c2ccc(F)cc2)CCC(=O)CC1`, the Potency entry was “inactive”.
`Cc1cc(CCCOc2c(C)cc(-c3noc(C(F)(F)F)n3)cc2C)on1`: the Potency result is “inactive”.
The same measure, in the same setting: the result for `NS(=O)(=O)c1cc(C(=O)NN2C[C@H]3[C@H]4CCC(C4)[C@H]3C2)ccc1Cl` reads “inactive”; that for `O=C(CCCl)NCc1ccccc1`, “inactive”; that for `CCCCC(O)/C=C(C)/C=C/C=C/C(=O)N1CCCC1=O` (stereo not drawn), “inactive”.
Still for that read-out and setting: the result for `CC(C)(C)NCC(O)COc1ccccc1OCC1CCCO1` (stereo not drawn) reads “inactive”; that for `Clc1ccc2c(c1)Nc1ccccc1S2`, “inactive”; that for `O=c1[nH]c2ccccc2c(=O)n1CCCl`, “inactive”.
As to `CCNC(=O)NCCCOc1cccc(CN2CCCCC2)c1`, the Potency result is “inactive”.
Same read-out and setting: as for `O=C1CC2(CCCC2)CC(=O)N1`, the entry is “inactive”.
For the molecule `CCCc1ncc(C(=O)O)s1`, the Potency result was “inactive”.
Same read-out and setting: the result for `CCOC(=O)c1ccc(NC(=O)CN2CCCCC2)cc1` reads “inactive”; that for `CCCCN(CCCC)C(C(N)=O)c1ccc(OC)cc1` (stereo not drawn), “inactive”.
Same read-out and setting: the result for `Cc1coc2ccccc2c1=O` reads “inactive”; that for `COC(=O)c1cc(S(N)(=O)=O)ccc1OC`, “inactive”; that for `CC(=O)Nc1ccc(S(=O)(=O)Nc2cc(C)on2)cc1`, “inactive”.
For `CCn1ccc(NS(=O)(=O)c2ccc(N)cc2)nc1=O`, the Potency entry was “inactive”.
On to `OCCCc1ccccc1`, for which the Potency result was “inactive”.

Source of the values: PubChem BioAssay (NCATS).
